PubChem BioAssay (NCATS)
“And” between values parts separate entries of the source, which are not always exact repeats. Equal entries are not always repeated. Records with an inconclusive call do not appear. The source holds several records for some structures; these can differ, active in one and inactive in another. The source made the active and inactive calls. The call rests on the fitted dose curve; in most records, active means well fitted curve in the direction sought with a large enough effect; inconclusive means small, poorly fitted or top-dose-only effect, or another doubt; inactive means no such curve, though single readings can be large; an effect the other way counts as inactive or inconclusive.

Columns and labels:
[1] = Viability qHTS for spleen associated tyrosine kinase inhibitor (SYKi) naive MV4-11 cells (AID 1963823); settings: MV4-11 AML viability, CellTiter-Glo luminescence, 72 h; series mostly up to 45 µM; further: nearly all actives have a fitted effect of over 40% in size; further: potency means the concentration at half of the fitted maximal effect
Procedure, shortened: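 Cells: MV4-11, SYK inhibitor naive, 500 per well. Treatment: library compounds, 72 hr, 37 C, 5% CO2. Read-out: CellTiter-Glo luminescence after 10 min RT.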

[2] = Viability qHTS for spleen associated tyrosine kinase inhibitor (SYKi) drug resistant MV4-11 cells (AID 1963824); settings: SYKi-resistant MV4-11 viability, CellTiter-Glo, 72 h; series mostly up to 45 µM; further: nearly all actives have a fitted effect of over 35% in size; further: potency means the concentration at half of the fitted maximal effect
Procedure, shortened: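 SYK inhibitor-resistant MV4-11 AML cells, 500 per well, added to predispensed compounds and incubated 72 hr at 37 C, 5% CO2. Viability measured by CellTiter-Glo luminescence after 10 min at room temperature.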

[3] = Quantitative highthroughput screen to assess conditional lethalithy of NOMO1 cells grown in RPMI1640 with untreated serum (RPMI+s) (AID 1963876); settings: NOMO1 AML cells in RPMI+serum, CellTiter-Glo viability, 48 h; series mostly up to 45.8 µM; further: nearly all actives have a fitted effect of over 35% in size; further: potency means the concentration at half of the fitted maximal effect;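 on Viability: 100% = DMSO wells and 0% = empty wells without cells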
Procedure, shortened: (§1)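 Each medium arm—HPLM with 10% dialyzed FBS, or RPMI1640 with 5 mM glucose and 10% untreated or dialyzed FBS—was screened against an 11-point, 3-fold compound titration for 48 h at 37 °C, with CellTiter-Glo luminescence as endpoint.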

[4] = Quantitative highthroughput screen to assess conditional lethalithy of NOMO1 cells grown in Human Plasma-Like Medium with dialyzed fetal bovine serum (HPLM+ds) (AID 1963878); settings: NOMO1 AML cells in HPLM+ds, CellTiter-Glo viability, 48 h; series mostly up to 45.8 µM; further: nearly all actives have a fitted effect of over 35% in size; further: potency means the concentration at half of the fitted maximal effect;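 on Viability: 100% = DMSO wells and 0% = empty wells on each plate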
Procedure, shortened: as §1

[5] = Quantitative highthroughput screen to assess conditional lethalithy of P12 Ichikawa cells grown in Human Plasma-Like Medium with dialyzed fetal bovine serum (HPLM+ds) (AID 1963879); settings: ATP luminescence, 48 h; Potency: viability; series mostly up to 45.8 µM; further: nearly all actives have a fitted effect of over 35% in size; further: potency means the concentration at half of the fitted maximal effect
Procedure, shortened: as §1

[6] = Cellular viability qHTS for adrenocortical cancer (ACC) cell line SW-13 (AID 1963989); settings: SW-13 ACC cells viability, CellTiter-Glo, 48 h; activity (max response): stronger effect = lower value; further: nearly all actives have a fitted effect of over 65% in size; further: potency means the concentration at half of the fitted maximal effect;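 on activity (max response): cells grown in serum-free medium with ITS supplement; on the % scale 0 is the no-effect control and ±100 the full control effect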
Procedure, shortened: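 SW-13 cells in ITS-supplemented serum-free DMEM were plated overnight, then exposed for 48 h at 37C to compound titrations (up to 46 uM final). Viability was read by CellTiter-Glo luminescence; four-parameter logistic fits gave IC50 and efficacy.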

[7] = Cellular viability qHTS for adrenocortical cancer (ACC) cell line NCI-H295R (AID 1963990); settings: CellTiter-Glo ATP luminescence, 48 h; series mostly up to 46.1 µM; further: nearly all actives have a fitted effect of over 60% in size; further: potency means the concentration at half of the fitted maximal effect
Procedure, shortened: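 Luminescent ATP read-out (CellTiter-Glo, 20 min RT) after 48 h drug exposure of NCI-H295R cells; a titration up to 46 uM final. Data normalized to doxorubicin (100% inhibition) and DMSO (0%); 4-parameter fit gives IC50, max response.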

[8] = Quantitative highthroughput screen to assess conditional lethalithy of P12 Ichikawa cells grown in RPMI1640 with dialyzed fetal bovine serum (RPMI+ds) (AID 1963880); settings: ATP luminescence, 48 h; Potency: P12-Ichikawa viability; series mostly up to 45.8 µM
Procedure, shortened: as §1

[9] = Quantitative highthroughput screen to assess conditional lethalithy of P12 Ichikawa cells grown in RPMI1640 with untreated serum (RPMI+s) (AID 1963881); settings: ATP luminescence, 48 h; Potency: viability; series mostly up to 45.8 µM; further: nearly all actives have a fitted effect of over 35% in size; further: potency means the concentration at half of the fitted maximal effect;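 on Viability: 100% = DMSO wells and 0% = empty wells without cells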
Procedure, shortened: as §1

[10] = Quantitative highthroughput screen to assess conditional lethalithy of SEM cells grown in Human Plasma-Like Medium with dialyzed fetal bovine serum (HPLM+ds) (AID 1963882); settings: SEM B-ALL cells in HPLM+ds, CellTiter-Glo viability, 48 h; series mostly up to 45.8 µM; further: nearly all actives have a fitted effect of over 35% in size; further: potency means the concentration at half of the fitted maximal effect
Procedure, shortened: as §1

[11] = Quantitative highthroughput screen to assess conditional lethalithy of SEM cells grown in RPMI1640 with dialyzed fetal bovine serum (RPMI+ds) (AID 1963884); settings: SEM B-ALL cells, RPMI+dialyzed FBS, CellTiter-Glo viability, 48 h; series mostly up to 45.8 µM; further: nearly all actives have a fitted effect of over 35% in size; further: potency means the concentration at half of the fitted maximal effect;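 on Viability: 100% = DMSO control wells and 0% = empty wells without cells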
Procedure, shortened: as §1

[12] = Quantitative highthroughput screen to assess conditional lethalithy of SEM cells grown in RPMI1640 with unreated serum (RPMI+s) (AID 1963883); settings: SEM B-ALL cells, CellTiter-Glo viability, 48 h; series mostly up to 45.8 µM; further: nearly all actives have a fitted effect of over 35% in size; further: potency means the concentration at half of the fitted maximal effect;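 on Viability: 100% = DMSO wells and 0% = empty wells without cells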
Procedure, shortened: as §1

[13] = Quantitative highthroughput screen to assess conditional lethalithy of NOMO1 cells grown in RPMI1640 with dialyzed fetal bovine serum (RPMI+ds) (AID 1963877); settings: NOMO1 in RPMI+dialyzed FBS viability, ATP luminescence, 48 h; series mostly up to 45.8 µM;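 further: 100% = DMSO control wells and 0% = empty wells; nearly all actives have a fitted effect of over 30% in size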
Procedure, shortened: as §1

Compound: CC(C)C[C@@H](N)[C@H](O)C(=O)N[C@H](C(=O)N[C@H](C(=O)N[C@@H](CC(=O)O)C(=O)O)C(C)C)C(C)C
- Potency [1]: inactive
- Potency [2]: inactive
- Potency [3]: inactive
- Potency [4]: inactive
- Potency [5]: inactive
- activity (max response) [6]: -8.42% (inactive)
- Potency [7]: inactive

Compound: COc1ccc(COc2cc3oc(=O)c4cc(C(C)O)ccc4c3cc2OC)cc1 (centres undefined)
- Potency [1]: inactive
- Potency [2]: 8.2 µM (active) and 4.68 µM (active)
- Potency [3]: inactive
- Potency [4]: inactive
- Potency [8]: inactive
- Potency [9]: 18.7 µM (active)
- Potency [10]: 18.7 µM (active)
- Potency [7]: inactive

Compound: CNc1nccc(-c2cccnc2Oc2cc(C(=O)Nc3cccc(C(F)(F)F)c3)ccc2C)n1
- Potency [1]: 517 nM (active) and 1.18 µM (active)
- Potency [2]: 1.3 µM (active) and 2.09 µM (active)
- Potency [3]: inactive
- Potency [5]: inactive
- Potency [8]: inactive
- Potency [10]: inactive
- Potency [11]: inactive

Compound: CCC(C)(C)C(=O)O[C@H]1C[C@@H](C)C=C2C=C[C@H](C)[C@H](CC[C@@H]3C[C@@H](O)CC(=O)O3)[C@H]21
- Potency [1]: 8.41 µM (active) and 9.34 µM (active)
- Potency [2]: 2.99 µM (active) and 3.72 µM (active)
- Potency [3]: 20.9 µM (active)
- Potency [4]: 18.7 µM (active)
- Potency [9]: 14.8 µM (active)
- Potency [7]: inactive and 17.8 µM (active)

Compound: CC(C)Nc1cc(-c2c[nH]c(C(=O)N[C@H](CO)c3cccc(Cl)c3)c2)c(Cl)cn1
- Potency [1]: 2.91 µM (active) and 2.09 µM (active)
- Potency [2]: 1.64 µM (active) and 2.63 µM (active)
- Potency [3]: 14.8 µM (active)
- Potency [10]: 20.9 µM (active)
- Potency [12]: 18.6 µM (active)
- Potency [11]: 16.6 µM (active)
- Potency [6]: 15.8 µM (active)
- Potency [7]: 8.91 µM (active)

Compound: C[N+]1(C)[C@@H]2C[C@@H](OC(=O)C(O)(c3cccs3)c3cccs3)C[C@H]1[C@@H]1O[C@@H]12
- Potency [1]: inactive
- Potency [2]: inactive
- Potency [13]: inactive
- Potency [4]: inactive
- Potency [5]: inactive
- Potency [8]: inactive
- Potency [9]: inactive
- Potency [10]: inactive
- Potency [12]: inactive
- Potency [11]: inactive

Compound: Cc1ccc(S(=O)(=O)OCC(=O)Nc2ccc(C(=O)O)c(O)c2)cc1
- Potency [1]: inactive
- Potency [2]: inactive
- Potency [3]: inactive
- Potency [5]: 23.5 µM (active)
- Potency [12]: 16.6 µM (active)
- activity (max response) [6]: 6.62% (inactive)
- Potency [7]: inactive

Compound: NC1(C(=O)N[C@@H](CCO)c2ccc(Cl)cc2)CCN(c2ncnc3[nH]ccc23)CC1
- Potency [1]: 0.461 µM (active)
- Potency [2]: 651 nM (active)
- Potency [3]: 10.5 µM (active)
- Potency [12]: 3.32 µM (active)
- Potency [11]: 2.64 µM (active)
- activity (max response) [6]: -21.3% (inactive)
- Potency [7]: 5.62 µM (active)

Compound: COc1cc2ncnc(Nc3ccc(F)c(Cl)c3)c2cc1OCCCN1CCOCC1
- Potency [1]: 4.22 µM (active)
- Potency [2]: 6.68 µM (active) and 3.66 µM (active)
- Potency [3]: inactive
- Potency [8]: inactive
- Potency [9]: inactive
- Potency [10]: 38.2 µM (active)
- Potency [12]: 42.9 µM (active)
- Potency [7]: inactive

Compound: C#Cc1cccc(Nc2ncnc3cc(OCCOC)c(OCCOC)cc23)c1
- Potency [1]: 3.76 µM (active) and 1.86 µM (active)
- Potency [2]: 6.68 µM (active) and 2.31 µM (active)
- Potency [3]: inactive
- Potency [7]: 6.51 µM (active)

Compound: NC(N)=NC(=O)c1nc(Cl)c(N)nc1N
- Potency [1]: 5.39 µM (active) and 841 nM (active)
- Potency [2]: 12.1 µM (active) and 668 nM (active)
- Potency [3]: 0.935 µM (active)
- Potency [10]: inactive
- Potency [12]: inactive
- activity (max response) [6]: -8.19% (inactive) and -7.03% (inactive)

Compound: Nc1ccc(C(=O)Nc2cccc(-c3nc(N4CCOCC4)c4oc5ncccc5c4n3)c2)cn1
- Potency [1]: 10.3 µM (active)
- Potency [2]: 3660 nM (active)
- Potency [3]: inactive
- Potency [10]: 20.9 µM (active)
- Potency [12]: 18.7 µM (active)
- Potency [11]: 20.9 µM (active)
